# Data taken from PubChem BioAssay AID1159580 (chemical genetic matrix, 2015).
# The campaign covered roughly 5,500 compounds. About 2,000 (36%) were called active. Not shown: some 18% with an inconclusive outcome. The list shows a part of the results. Unmarked numbers belong to inactive results. No stated cut-off is given here; in the data, active means normalized growth mostly below about 0.91 (no sharp cut-off); inconclusive means no clear call, values can overlap the other calls; inactive means mostly above about 0.92.
# Test: chemical genetic growth profiling, strain panel (AID 1159580);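 further: tested at 20 µM; growth read once vehicle control cultures reached saturation at 30 °C; 1 = growth at the plate median or of vehicle wells; lower values mean less growth of the strain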
# Settings: growth OD
structure (smiles),measurement,setting,value
O=C(O[C@@H]1Cc2c(O)cc(O)cc2O[C@@H]1c1cc(O)c(=O)c2c(O)c(O)cc([C@H]3Oc4cc(O)cc(O)c4C[C@H]3OC(=O)c3cc(O)c(O)c(O)c3)c2c1)c1cc(O)c(O)c(O)c1,normalized growth,"S. cerevisiae deletion strains, locus YJR075W, strain HOC1, active compounds read low",0.753 (active)
same,normalized growth,"S. cerevisiae deletion strains, locus YKL009W, strain mrt4, active compounds read low",1.06
same,normalized growth,"S. cerevisiae deletion strains, locus YKL068W, active compounds read low",1.04
same,normalized growth,"S. cerevisiae deletion strains, locus YKL085W, strain MDH1 (second series), active compounds read low",1.05
same,normalized growth,"S. cerevisiae deletion strains, locus YKL085W, strain MDH1, active compounds read low",1.05
same,normalized growth,"S. cerevisiae deletion strains, locus YKL160W, strain elf1, active compounds read low",0.71 (active)
same,normalized growth,"S. cerevisiae deletion strains, locus YKL190W, strain CNB1, active compounds read low",0.637 (active)
same,normalized growth,"S. cerevisiae deletion strains, locus YKR001C, strain vps1, active compounds read low",0.979
same,normalized growth,"S. cerevisiae deletion strains, locus YKR026C, strain gcn3, active compounds read low",0.971
same,normalized growth,"S. cerevisiae deletion strains, locus YKR091W, strain srl3, active compounds read low",0.927 (active)
same,normalized growth,"S. cerevisiae deletion strains, locus YLL001W, strain dnm1, active compounds read low",0.614 (active)
same,normalized growth,"S. cerevisiae deletion strains, locus YLL026W, active compounds read low",0.553 (active)
same,normalized growth,"S. cerevisiae deletion strains, locus YLL041C, strain sdh2, active compounds read low",0.661 (active)
same,normalized growth,"S. cerevisiae deletion strains, locus YLR027C, strain aat2, active compounds read low",0.407 (active)
same,normalized growth,"S. cerevisiae deletion strains, locus YLR039C, strain RIC1, active compounds read low",0.598 (active)
same,normalized growth,"S. cerevisiae deletion strains, locus YLR058C, strain SHM2, active compounds read low",0.525 (active)
same,normalized growth,"S. cerevisiae deletion strains, locus YLR102C, strain apc9, active compounds read low",1.04
same,normalized growth,"S. cerevisiae deletion strains, locus YLR113W, strain HOG1, active compounds read low",1.12
same,normalized growth,"S. cerevisiae deletion strains, locus YLR221C, strain rsa3, active compounds read low",0.573 (active)
same,normalized growth,"S. cerevisiae deletion strains, locus YLR258W, strain gsy2, active compounds read low",0.523 (active)
same,normalized growth,"S. cerevisiae deletion strains, locus YLR262C, strain YPT6 (second series), active compounds read low",0.539 (active)
same,normalized growth,"S. cerevisiae deletion strains, locus YLR262C, strain YPT6, active compounds read low",0.69
same,normalized growth,"S. cerevisiae deletion strains, locus YLR268W, strain sec22, active compounds read low",0.81 (active)
same,normalized growth,"S. cerevisiae deletion strains, locus YLR320W, strain mms22, active compounds read low",0.619 (active)
same,normalized growth,"S. cerevisiae deletion strains, locus YLR330W, strain CHS5, active compounds read low",0.898 (active)
same,normalized growth,"S. cerevisiae deletion strains, locus YLR342W, strain FKS1 (second series), active compounds read low",0.449 (active)
same,normalized growth,"S. cerevisiae deletion strains, locus YLR342W, strain FKS1, active compounds read low",0.447 (active)
same,normalized growth,"S. cerevisiae deletion strains, locus YLR357W, strain rsc2, active compounds read low",0.602 (active)
same,normalized growth,"S. cerevisiae deletion strains, locus YLR370C, strain arc18, active compounds read low",0.499 (active)
same,normalized growth,"S. cerevisiae deletion strains, locus YLR371W, strain rom2, active compounds read low",0.849 (active)
same,normalized growth,"S. cerevisiae deletion strains, locus YLR384C, strain iki3, active compounds read low",0.713 (active)
same,normalized growth,"S. cerevisiae deletion strains, locus YLR418C, strain cdc73, active compounds read low",0.583 (active)
same,normalized growth,"S. cerevisiae deletion strains, locus YML016C, strain PPZ1, active compounds read low",0.482 (active)
same,normalized growth,"S. cerevisiae deletion strains, locus YML032C, strain rad52, active compounds read low",1.05
same,normalized growth,"S. cerevisiae deletion strains, locus YML120C, strain ndi1, active compounds read low",0.634 (active)
same,normalized growth,"S. cerevisiae deletion strains, locus YML124C, strain tub3, active compounds read low",1.02
same,normalized growth,"S. cerevisiae deletion strains, locus YMR058W, strain fet3, active compounds read low",0.101 (active)
same,normalized growth,"S. cerevisiae deletion strains, locus YMR078C, strain ctf18, active compounds read low",1.02
same,normalized growth,"S. cerevisiae deletion strains, locus YMR125W, strain sto1, active compounds read low",1.04
same,normalized growth,"S. cerevisiae deletion strains, locus YMR129W, active compounds read low",0.604 (active)
same,normalized growth,"S. cerevisiae deletion strains, locus YMR205C, strain PFK2, active compounds read low",0.353 (active)
same,normalized growth,"S. cerevisiae deletion strains, locus YMR223W, strain ubp8, active compounds read low",0.979
same,normalized growth,"S. cerevisiae deletion strains, locus YMR231W, strain pep5, active compounds read low",0.158 (active)
same,normalized growth,"S. cerevisiae deletion strains, locus YMR263W, strain SAP30, active compounds read low",0.723 (active)
same,normalized growth,"S. cerevisiae deletion strains, locus YMR307W, strain GAS1, active compounds read low",0.481 (active)
same,normalized growth,"S. cerevisiae deletion strains, locus YNL067W, strain RPL9B, active compounds read low",0.699 (active)
same,normalized growth,"S. cerevisiae deletion strains, locus YNL071W, strain lat1, active compounds read low",0.607 (active)
same,normalized growth,"S. cerevisiae deletion strains, locus YNL128W, strain TEP1, active compounds read low",0.351 (active)
same,normalized growth,"S. cerevisiae deletion strains, locus YNL153C, strain GIM3, active compounds read low",0.741 (active)
same,normalized growth,"S. cerevisiae deletion strains, locus YNL183C, strain NPR1, active compounds read low",0.983
same,normalized growth,"S. cerevisiae deletion strains, locus YNL209W, strain ssb2, active compounds read low",0.149 (active)
same,normalized growth,"S. cerevisiae deletion strains, locus YNL233W, strain BNI4, active compounds read low",0.768 (active)
same,normalized growth,"S. cerevisiae deletion strains, locus YNL248C, strain rpa49, active compounds read low",0.863 (active)
same,normalized growth,"S. cerevisiae deletion strains, locus YNL250W, strain rad50, active compounds read low",1.02
same,normalized growth,"S. cerevisiae deletion strains, locus YNL271C, strain bni1, active compounds read low",1.03
same,normalized growth,"S. cerevisiae deletion strains, locus YNL298W, strain CLA4, active compounds read low",1.03
same,normalized growth,"S. cerevisiae deletion strains, locus YNL307C, strain MCK1, active compounds read low",1.04
same,normalized growth,"S. cerevisiae deletion strains, locus YNL322C, strain KRE1 (second series), active compounds read low",0.857 (active)
same,normalized growth,"S. cerevisiae deletion strains, locus YNL322C, strain KRE1, active compounds read low",0.569 (active)
same,normalized growth,"S. cerevisiae deletion strains, locus YNR049C, strain mso1, active compounds read low",0.913 (active)
same,normalized growth,"S. cerevisiae deletion strains, locus YNR052C, strain pop2, active compounds read low",0.975
same,normalized growth,"S. cerevisiae deletion strains, locus YOL006C, strain TOP1, active compounds read low",0.216 (active)
same,normalized growth,"S. cerevisiae deletion strains, locus YOL012C, strain htz1",0.378
same,normalized growth,"S. cerevisiae deletion strains, locus YOL147C, strain pex11, active compounds read low",1.01
same,normalized growth,"S. cerevisiae deletion strains, locus YOR001W, strain rrp6, active compounds read low",0.57 (active)
same,normalized growth,"S. cerevisiae deletion strains, locus YOR061W, strain CKA2, active compounds read low",0.848 (active)
same,normalized growth,"S. cerevisiae deletion strains, locus YOR069W, strain VPS5, active compounds read low",0.891 (active)
same,normalized growth,"S. cerevisiae deletion strains, locus YOR070C, strain gyp1, active compounds read low",0.495 (active)
same,normalized growth,"S. cerevisiae deletion strains, locus YOR080W, strain dia2, active compounds read low",0.286 (active)
same,normalized growth,"S. cerevisiae deletion strains, locus YOR083W, strain WHI5, active compounds read low",0.543 (active)
same,normalized growth,"S. cerevisiae deletion strains, locus YOR106W, strain vam3, active compounds read low",0.119 (active)
same,normalized growth,"S. cerevisiae deletion strains, locus YOR136W, strain idh2, active compounds read low",0.99
same,normalized growth,"S. cerevisiae deletion strains, locus YOR144C, strain elg1, active compounds read low",1.01
same,normalized growth,"S. cerevisiae deletion strains, locus YOR184W, strain ser1, active compounds read low",0.857 (active)
same,normalized growth,"S. cerevisiae deletion strains, locus YOR231W, strain MKK1, active compounds read low",1.04
same,normalized growth,"S. cerevisiae deletion strains, locus YOR265W, strain rbl2, active compounds read low",0.658 (active)
same,normalized growth,"S. cerevisiae deletion strains, locus YOR270C, strain vph1, active compounds read low",0.223 (active)
same,normalized growth,"S. cerevisiae deletion strains, locus YOR290C, strain snf2, active compounds read low",0.496 (active)
same,normalized growth,"S. cerevisiae deletion strains, locus YOR316C, strain cot1, active compounds read low",1.04
same,normalized growth,"S. cerevisiae deletion strains, locus YPL051W, strain arl3, active compounds read low",0.263 (active)
same,normalized growth,"S. cerevisiae deletion strains, locus YPL055C, strain LGE1, active compounds read low",0.473 (active)
same,normalized growth,"S. cerevisiae deletion strains, locus YPL078C, strain atp4, active compounds read low",0.705 (active)
same,normalized growth,"S. cerevisiae deletion strains, locus YPL106C, strain sse1, active compounds read low",0.593 (active)
same,normalized growth,"S. cerevisiae deletion strains, locus YPL240C, strain hsp82, active compounds read low",0.679 (active)
same,normalized growth,"S. cerevisiae deletion strains, locus YPL241C, strain CIN2, active compounds read low",0.922 (active)
same,normalized growth,"S. cerevisiae deletion strains, locus YPL256C, strain CLN2, active compounds read low",1.15
same,normalized growth,"S. cerevisiae deletion strains, locus YPR119W, strain clb2, active compounds read low",1.03
same,normalized growth,"S. cerevisiae deletion strains, locus YPR141C, strain kar3, active compounds read low",1.03
same,normalized growth,"S. cerevisiae deletion strains, locus YPR163C, strain tif3, active compounds read low",1.02
same,normalized growth,"S. cerevisiae deletion strains, locus YPR167C, strain met16, active compounds read low",1.02
same,normalized growth,"S. cerevisiae deletion strains, strain wtn01, active compounds read low",0.808 (active)
same,normalized growth,"S. cerevisiae strains, strain wild type, active compounds read low",0.491 (active)
